The campaign covered roughly 39,000 compounds. About 3,300 (8.5%) were called active. The entries come from a sample that favours actives as a whole.
system: HepG2; test: cytotoxicity call (relative viability < 0.9); settings: 10 µM

SMILES | cytotoxicity call
C[C@@H]1CN([C@@H](C)CO)S(=O)(=O)c2ccc(Br)cc2O[C@H]1CN(C)C(=O)c1ccccc1 | inactive
C[C@H]1CN([C@@H](C)CO)C(=O)c2cc(NS(=O)(=O)c3ccc(Cl)cc3)ccc2O[C@@H]1CN(C)Cc1ccc(C(F)(F)F)cc1 | inactive
C[C@H]1CN([C@@H](C)CO)C(=O)c2cc(NC(=O)Cc3ccccc3)ccc2O[C@@H]1CN(C)Cc1ccc(-c2ccccc2)cc1 | active
Clc1ccc2c(c1)CCc1cccnc1C2=C1CCNCC1 | active
C[C@@H]1CN([C@H](C)CO)C(=O)Cc2cc(NS(=O)(=O)c3ccc(F)cc3)ccc2O[C@H]1CN(C)S(=O)(=O)c1cccs1 | inactive
C[C@H]1CN([C@@H](C)CO)C(=O)c2cccc(NS(=O)(=O)c3ccc(F)cc3)c2O[C@@H]1CN(C)CC1CC1 | inactive
COc1ccc([Si](C)(C)[C@H]2[C@H](CC(=O)N3Cc4ccccc4C[C@H]3CO)O[C@@]3(C(=O)N(C)c4c(Br)cc(C)cc43)[C@@H]2C)cc1 | inactive
COC(=O)c1ccc(C(=O)OC)nc1 | active
COc1ccc(S(=O)(=O)N(C)C[C@@H]2OCCCC[C@H](C)Oc3ccc(NC(=O)NC4CCCCC4)cc3C(=O)N([C@@H](C)CO)C[C@H]2C)cc1 | inactive
C[C@@H]1CN([C@@H](C)CO)C(=O)c2c(c3ccccc3n2C)-c2ccccc2CO[C@H]1CN(C)Cc1ccccc1C(F)(F)F | inactive
O=C(/C=C/c1cccc(-c2cn(CC[C@@H]3OC(=O)[C@H](Cc4ccccc4)N4CC5=CC(=O)[C@H](C6CC6)[C@H]5[C@H]34)nn2)c1)NO | inactive
COc1ccc(CN(C)C[C@@H]2Oc3ccc(NC(=O)Nc4ccc(C(F)(F)F)cc4)cc3CC(=O)N([C@H](C)CO)C[C@@H]2C)cc1 | active
C[C@@H]1CN([C@H](C)CO)C(=O)c2cc(NS(=O)(=O)c3ccccc3)ccc2O[C@@H](C)CCCCO[C@@H]1CN(C)C(=O)NC1CCCCC1 | inactive
Cn1nc(C(=O)O)c2ccccc2c1=O | inactive
C/C=C(\C(C)=N\O)c1ccccc1 | inactive
Cc1ccccc1OC[C@@H](O)CO | inactive
C[C@H](CO)N1C[C@H](C)[C@H](CN(C)S(=O)(=O)c2ccc(F)cc2)Oc2c(NS(=O)(=O)c3ccc(F)cc3)cccc2C1=O | inactive
C[C@@H]1CN([C@@H](C)CO)C(=O)Cc2cc(NC(=O)Cc3cn(C)c4ccccc34)ccc2O[C@@H]1CN(C)Cc1ccc(Oc2ccccc2)cc1 | active
Cc1noc(C)c1NC(=O)Nc1ccc2c(c1)C(=O)N([C@@H](C)CO)C[C@H](C)[C@@H](CN(C)C(=O)NC(C)C)O2 | inactive
CN(C)c1nc2c([nH]1)c(=O)[nH]c(=O)n2C | inactive
C=CC[C@H](CC(=O)N[C@@H](CO)Cc1ccccc1)C(=O)N[C@@H](COC(=O)[C@@H](CC=C)Cc1ccc(F)cc1)Cc1ccccc1 | inactive

SMILES | cytotoxicity call
COc1ccc(NC(=O)N(C)C[C@@H]2Oc3c(NC(=O)c4cc(C)nn4C)cccc3C(=O)N([C@@H](C)CO)C[C@H]2C)cc1 | inactive
C=CCOC(=O)[C@H]1[C@@H]2C(=O)O[C@@H](c3ccccc3)[C@@H](c3ccccc3)N2[C@@H](c2ccc(OCCOC(=O)[C@@H]3C[C@@H]4C(=O)NCC(=O)N4[C@@H]3c3cccc(OCCO)c3)cc2)[C@]12C(=O)Nc1ccc(I)cc12 | inactive
COc1ccc(S(=O)(=O)Nc2cccc3c2O[C@H](CN(C)Cc2ccc(Oc4ccccc4)cc2)[C@H](C)CN([C@H](C)CO)C3=O)cc1 | inactive
O=C(C[C@@H]1C=C[C@@H](NC(=O)c2ccncc2)[C@@H](CO)O1)NCc1ccncn1 | inactive
CC(=O)[C@]1(N)Cc2c(O)c3c(c(O)c2[C@@H](O[C@H]2C[C@H](O)[C@H](O)CO2)C1)C(=O)c1ccccc1C3=O | active
C[C@@H]1CCCCO[C@H](CN(C)S(=O)(=O)c2ccccc2)[C@H](C)CN([C@@H](C)CO)C(=O)c2cc(NC(=O)Nc3ccccc3)ccc2O1 | inactive
CC1(C)CCC2(C(=O)O)CCC3(C)C(=CCC4C5(C)CCC(O)C(C)(CO)C5CCC43C)C2C1 (centres undefined) | inactive
Cc1noc(C)c1S(=O)(=O)Nc1ccc2c(c1)CC(=O)N([C@H](C)CO)C[C@H](C)[C@@H](CN(C)Cc1ccc(-c3ccccc3)cc1)O2 | active
C[C@@H]1CCCCO[C@H](CN(C)C(=O)C2CCCCC2)[C@H](C)CN([C@H](C)CO)C(=O)c2cc(NS(=O)(=O)c3ccccc3)ccc2O1 | inactive
C[C@@H]1CCCCO[C@@H](CN(C)C(=O)c2ccccc2)[C@H](C)CN([C@H](C)CO)C(=O)c2cc(NC(=O)Nc3ccc4c(c3)OCO4)ccc2O1 | inactive
COc1cc(/C=C/C(=O)O[C@H]2CC[C@]34C[C@]35CC[C@]3(C)[C@@H]([C@@H](C)CCC=C(C)C)CC[C@@]3(C)[C@@H]5CC[C@@H]4C2(C)C)ccc1O | inactive
O=C(C[C@H]1CC[C@H]2[C@@H](COC[C@@H](O)CN2C(=O)c2ccc(F)cc2)O1)NCCCN1CCOCC1 | inactive
Cc1ccc(S(=O)(=O)N(C)C[C@@H]2OCCCC[C@@H](C)Oc3ccc(NC(=O)C4CCCCC4)cc3C(=O)N([C@H](C)CO)C[C@@H]2C)cc1 | inactive
C[C@H]1CN([C@@H](C)CO)C(=O)c2ccccc2-c2ccccc2CO[C@@H]1CN(C)C(=O)Nc1ccc(-c2ccccc2)cc1 | inactive
CC(C)(C)OC(=O)N1CCNC(=O)C1 | inactive
C[C@@H]1CCCCO[C@@H](CN(C)C(=O)Cc2ccccc2)[C@@H](C)CN([C@@H](C)CO)C(=O)c2cc(NC(=O)Nc3ccc4c(c3)OCO4)ccc2O1 | inactive
COc1cc(C)ccc1S(=O)(=O)N1[C@@H]2CC[C@@H](C2)[C@H]1c1nc2cccc(OCc3ccc(F)cc3)c2[nH]1 | inactive
Cc1noc(C)c1NC(=O)N(C)C[C@@H]1Oc2ccc(NS(=O)(=O)c3ccccc3)cc2C(=O)N([C@@H](C)CO)C[C@H]1C | inactive
Cn1cccc1CNCCCN1CCOCC1 | inactive
CNC(=O)c1ccc2c(c1)OCO2 | inactive
